From PubChem BioAssay AID1159580 (chemical genetic matrix, 2015)
Screen size: about 5,500 compounds; about 2,000 (36%) were called active. Not shown: some 18% with an inconclusive outcome. No stated cut-off is given here; in the data, active means normalized growth mostly below about 0.91 (no sharp cut-off); inconclusive means no clear call, values can overlap the other calls; inactive means mostly above about 0.92. The list shows a part of the results.

Experiment: chemical genetic growth profiling, strain panel (AID 1159580);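 further: tested at 20 µM; growth read once vehicle control cultures reached saturation at 30 °C; 1 = growth at the plate median or of vehicle wells; lower values mean less growth of the strain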
Conditions: S. cerevisiae deletion strains, growth OD
[1] = locus YAR019C, strain CDC15, active compounds read low
[2] = locus YBL105C, strain PKC1, active compounds read low
[3] = locus YBR135W, strain CKS1, active compounds read low
[4] = locus YBR136W, strain MEC1, active compounds read low
[5] = locus YBR160W, strain CDC28, active compounds read low
[6] = locus YDL017W, strain CDC7, active compounds read low
[7] = locus YDL028C, strain MPS1, active compounds read low
[8] = locus YDL101C, strain DUN1, active compounds read low
[9] = locus YDL108W, strain KIN28, active compounds read low
[10] = locus YDL132W, strain cdc53, active compounds read low
[11] = locus YDL214C, strain PRR2, active compounds read low
[12] = locus YDR052C, strain DBF4, active compounds read low
[13] = locus YDR054C, strain cdc34, active compounds read low
[14] = locus YDR226W, strain ADK1, active compounds read low
[15] = locus YDR477W, strain SNF1, active compounds read low
[16] = locus YER123W, strain YCK3, active compounds read low
[17] = locus YER133W, strain GLC7, active compounds read low
[18] = locus YFL009W, strain cdc4, active compounds read low
[19] = locus YFL029C, strain CAK1, active compounds read low
[20] = locus YFR003C, strain YPI1, active compounds read low
[21] = locus YFR019W, strain FAB1, active compounds read low
[22] = locus YFR028C, strain CDC14, active compounds read low
[23] = locus YGR040W, strain KSS1, active compounds read low
[24] = locus YGR052W, strain FMP48, active compounds read low
[25] = locus YGR092W, strain DBF2, active compounds read low
[26] = locus YHR030C, strain SLT2, active compounds read low
[27] = locus YHR079C, strain IRE1, active compounds read low
[28] = locus YHR082C, strain KSP1, active compounds read low
[29] = locus YHR205W, strain SCH9, active compounds read low
[30] = locus YIL147C, strain SLN1, active compounds read low
[31] = locus YJL095W, strain BCK1, active compounds read low
[32] = locus YJL128C, strain PBS2, active compounds read low
[33] = locus YJL157C, strain FAR1, active compounds read low
[34] = locus YJR016C, strain ILV3, active compounds read low
[35] = locus YJR066W, strain TOR1 (second series), active compounds read low
[36] = locus YJR066W, strain TOR1, active compounds read low
[37] = locus YKL048C, strain ELM1, active compounds read low
[38] = locus YKL067W, strain YNK1, active compounds read low
[39] = locus YKL101W, strain HSL1, active compounds read low
[40] = locus YKL193C, strain SDS22, active compounds read low
[41] = locus YKL203C, strain TOR2, active compounds read low
[42] = locus YLR113W, strain HOG1, active compounds read low
[43] = locus YLR133W, strain CKI1, active compounds read low
[44] = locus YLR403W, strain SFP1, active compounds read low
[45] = locus YML070W, strain DAK1, active compounds read low
[46] = locus YMR001C, strain CDC5, active compounds read low
[47] = locus YMR205C, strain PFK2 (second series), active compounds read low
[48] = locus YMR277W, strain FCP1, active compounds read low
[49] = locus YNL006W, strain LST8, active compounds read low
[50] = locus YNL020C, strain ARK1, active compounds read low
[51] = locus YNL161W, strain CBK1, active compounds read low
[52] = locus YNL183C, strain NPR1, active compounds read low
[53] = locus YNL207W, strain RIO2, active compounds read low
[54] = locus YNL222W, strain SSU72, active compounds read low
[55] = locus YNL307C, strain MCK1 (second series), active compounds read low
[56] = locus YOL078W, strain AVO1, active compounds read low
[57] = locus YOL136C, strain PFK27, active compounds read low
[58] = locus YOR061W, strain CKA2, active compounds read low
[59] = locus YOR119C, strain RIO1, active compounds read low
[60] = locus YOR231W, strain MKK1, active compounds read low
[61] = locus YOR329C, strain SCD5, active compounds read low
[62] = locus YPL031C, strain PHO85, active compounds read low
[63] = locus YPL153C, strain RAD53, active compounds read low
[64] = locus YPL204W, strain HRR25, active compounds read low
[65] = locus YPL209C, strain IPL1, active compounds read low
[66] = locus YPL256C, strain CLN2, active compounds read low
[67] = locus YPR025C, strain CCL1, active compounds read low
[68] = locus YPR106W, strain ISR1, active compounds read low
[69] = locus YPR111W, strain DBF20, active compounds read low
[70] = strain NNK1, active compounds read low
[71] = strain TSCII, active compounds read low

Measured: normalized growth

O=C(/C=C/c1ccc(Cl)cc1)Nc1cccc(Cl)c1
active: [26] 0.846 | [42] 0.816
inactive: [1] 0.958 | [2] 0.948 | [3] 0.961 | [4] 0.961 | [5] 0.961 | [6] 0.949 | [7] 0.951 | [8] 0.973 | [9] 0.961 | [10] 0.962 | [11] 0.88 | [12] 0.952 | [13] 0.958 | [14] 0.95 | [15] 0.838 | [16] 0.631 | [17] 0.831 | [18] 0.963 | [19] 0.949 | [20] 0.953 | [21] 0.936 | [22] 0.968 | [23] 0.816 | [24] 0.819 | [25] 0.485 | [27] 0.853 | [28] 0.875 | [29] 0.744 | [30] 0.96 | [31] 0.754 | [32] 0.919 | [33] 0.889 | [34] 0.965 | [35] 0.877 | [36] 0.831 | [37] 0.895 | [38] 0.876 | [39] 0.872 | [40] 0.956 | [41] 0.881 | [43] 0.864 | [44] 0.774 | [45] 0.798 | [46] 0.96 | [47] 0.886 | [48] 0.957 | [49] 0.971 | [50] 0.883 | [51] 0.965 | [52] 0.796 | [53] 0.948 | [54] 0.961 | [55] 0.699 | [56] 0.938 | [57] 0.839 | [58] 0.857 | [59] 0.867 | [60] 0.837 | [61] 0.957 | [62] 0.835 | [63] 0.863 | [64] 0.822 | [65] 0.96 | [66] 0.862 | [67] 0.952 | [68] 0.944 | [69] 0.942 | [70] 0.96 | [71] 0.965

CC(C)OC(=O)Nc1cc(Cl)cc(Cl)c1
inactive: [1] 0.971 | [2] 0.97 | [3] 0.964 | [4] 0.986 | [5] 0.981 | [6] 0.974 | [7] 0.996 | [8] 0.972 | [9] 0.98 | [10] 0.953 | [11] 0.864 | [12] 0.993 | [13] 0.939 | [14] 0.982 | [15] 0.873 | [16] 0.845 | [17] 0.764 | [18] 0.96 | [19] 0.972 | [20] 0.972 | [21] 0.966 | [22] 0.985 | [23] 0.838 | [24] 0.822 | [25] 0.765 | [27] 0.754 | [28] 0.988 | [29] 0.777 | [30] 0.987 | [31] 0.716 | [32] 0.899 | [33] 0.902 | [34] 0.957 | [35] 0.883 | [36] 0.99 | [37] 0.864 | [38] 0.857 | [39] 0.888 | [40] 0.97 | [41] 0.944 | [43] 0.915 | [44] 0.853 | [45] 0.848 | [46] 0.985 | [47] 0.898 | [48] 0.939 | [49] 0.968 | [50] 0.9 | [51] 0.969 | [52] 0.707 | [53] 0.975 | [54] 0.978 | [55] 0.868 | [56] 0.974 | [57] 0.849 | [58] 0.875 | [59] 0.85 | [60] 0.729 | [61] 0.976 | [62] 0.756 | [63] 0.8 | [64] 0.791 | [65] 0.973 | [67] 0.978 | [68] 0.959 | [69] 0.948 | [70] 0.963 | [71] 0.967
active: [42] 0.479 | [66] 0.682

COC(=S)Nc1cc(Cl)cc(Cl)c1
active: [15] 0.685 | [16] 0.608 | [17] 0.559 | [23] 0.662 | [25] 0.452 | [26] 0.577 | [27] 0.499 | [33] 0.679 | [38] 0.704 | [41] 0.697 | [42] 0.458 | [44] 0.569 | [45] 0.644 | [47] 0.747 | [52] 0.544 | [55] 0.599 | [57] 0.648 | [62] 0.564 | [63] 0.588 | [64] 0.567 | [66] 0.627
inactive: [1] 0.938 | [2] 0.94 | [3] 0.935 | [4] 0.94 | [5] 0.935 | [6] 0.938 | [7] 0.939 | [8] 0.949 | [9] 0.943 | [10] 0.95 | [11] 0.702 | [12] 0.935 | [13] 0.959 | [14] 0.921 | [18] 0.912 | [19] 0.919 | [20] 0.941 | [21] 0.828 | [22] 0.966 | [24] 0.698 | [28] 0.633 | [29] 0.659 | [30] 0.929 | [31] 0.584 | [32] 0.935 | [34] 0.925 | [35] 0.653 | [36] 0.604 | [37] 0.816 | [39] 0.762 | [40] 0.919 | [43] 0.742 | [46] 0.935 | [48] 0.932 | [49] 0.936 | [50] 0.727 | [51] 0.934 | [53] 0.927 | [54] 0.933 | [56] 0.923 | [58] 0.719 | [59] 0.746 | [60] 0.585 | [61] 0.929 | [65] 0.935 | [67] 0.936 | [68] 0.927 | [69] 0.96 | [70] 0.936 | [71] 0.913

COC(=O)c1cc(OC)c(OC)cc1NC(=O)Nc1cc(Cl)cc(Cl)c1
inactive: locus YAL013W, strain DEP1, active compounds read low 0.991 | locus YBR229C, strain ROT2, active compounds read low 0.998 | [8] 1.02 | locus YDL134C, strain PPH21, active compounds read low 0.979 | locus YDR150W, strain NUM1, active compounds read low 0.916 | locus YEL061C, strain CIN8, active compounds read low 1.02 | locus YGR078C, strain PAC10, active compounds read low 1.01 | [26] 0.868 | locus YHR087W, strain rtc3, active compounds read low 1.02 | locus YJL187C, strain SWE1, active compounds read low 1.03 | locus YJR043C, strain POL32, active compounds read low 0.959 | locus YJR075W, strain HOC1, active compounds read low 0.982 | locus YKL190W, strain CNB1, active compounds read low 1.01 | locus YLR039C, strain RIC1, active compounds read low 1.01 | locus YLR058C, strain SHM2 (second series), active compounds read low 1.01 | locus YLR085C, strain ARP6, active compounds read low 0.973 | locus YLR262C, strain YPT6, active compounds read low 0.972 | locus YML094W, strain GIM5, active compounds read low 0.998 | locus YMR219W, strain ESC1, active compounds read low 1.02 | locus YMR263W, strain SAP30, active compounds read low 0.978 | locus YMR307W, strain GAS1, active compounds read low 1.05 | locus YNL153C, strain GIM3, active compounds read low 1.02 | locus YNL298W, strain CLA4 (second series), active compounds read low 0.969 | locus YNL322C, strain KRE1, active compounds read low 1.02 | locus YNR030W, strain Alg12, active compounds read low 0.978 | locus YOL006C, strain TOP1, active compounds read low 1.05 | locus YPL055C, strain LGE1, active compounds read low 1.08 | locus YPL241C, strain CIN2, active compounds read low 0.998 | locus YPR135W, strain CTF4, active compounds read low 0.926
